Screens from PubChem BioAssay.
A selection: hits, their analogues and other compounds. The true share with any hit is near 2%.
APOBEC3A inh – inhibitors of human APOBEC3A DNA deaminase; P31941; recombinant A3A, FAM/TAMRA ssDNA deamination fluorescence; AID 493011; inhibition, % at 20 µM; hit rate 0.41% among 330,000;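 active = at least 40% inhibition at 20 µM here, with at most 30% in a related deaminase screen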
NPR2 activator – GC-B (human) receptor activation; HEK293-GC-B cells, CNP EC30, cGMP TR-FRET; 0% at EC30 CNP, 100% saturating CNP; activation, % at 10 µM; hit rate 0.11% among 370,000;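 active = activation at 10 µM reaching about 35% in either raw or pattern-adjusted values, limit read from the data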
Neddyl block – cullin neddylation inhibition. TR-FRET cullin neddylation, biochemical. hit rate 0.58% among 360,000. inhibition, % at 25 µM. AID 651699; in the data active = inhibition above about 36%
NPR1 activator – GC-A (human) enzyme activation; P16066; HEK293 GC-A cells, cGMP TR-FRET, EC30 ANP; 0% at EC30 ANP, 100% saturating ANP; activation, % at 10 µM; hit rate 0.14% among 370,000; AID 1671463; in the data active = activation above about 40%
Target sequence (P16066 whole entry, looked up): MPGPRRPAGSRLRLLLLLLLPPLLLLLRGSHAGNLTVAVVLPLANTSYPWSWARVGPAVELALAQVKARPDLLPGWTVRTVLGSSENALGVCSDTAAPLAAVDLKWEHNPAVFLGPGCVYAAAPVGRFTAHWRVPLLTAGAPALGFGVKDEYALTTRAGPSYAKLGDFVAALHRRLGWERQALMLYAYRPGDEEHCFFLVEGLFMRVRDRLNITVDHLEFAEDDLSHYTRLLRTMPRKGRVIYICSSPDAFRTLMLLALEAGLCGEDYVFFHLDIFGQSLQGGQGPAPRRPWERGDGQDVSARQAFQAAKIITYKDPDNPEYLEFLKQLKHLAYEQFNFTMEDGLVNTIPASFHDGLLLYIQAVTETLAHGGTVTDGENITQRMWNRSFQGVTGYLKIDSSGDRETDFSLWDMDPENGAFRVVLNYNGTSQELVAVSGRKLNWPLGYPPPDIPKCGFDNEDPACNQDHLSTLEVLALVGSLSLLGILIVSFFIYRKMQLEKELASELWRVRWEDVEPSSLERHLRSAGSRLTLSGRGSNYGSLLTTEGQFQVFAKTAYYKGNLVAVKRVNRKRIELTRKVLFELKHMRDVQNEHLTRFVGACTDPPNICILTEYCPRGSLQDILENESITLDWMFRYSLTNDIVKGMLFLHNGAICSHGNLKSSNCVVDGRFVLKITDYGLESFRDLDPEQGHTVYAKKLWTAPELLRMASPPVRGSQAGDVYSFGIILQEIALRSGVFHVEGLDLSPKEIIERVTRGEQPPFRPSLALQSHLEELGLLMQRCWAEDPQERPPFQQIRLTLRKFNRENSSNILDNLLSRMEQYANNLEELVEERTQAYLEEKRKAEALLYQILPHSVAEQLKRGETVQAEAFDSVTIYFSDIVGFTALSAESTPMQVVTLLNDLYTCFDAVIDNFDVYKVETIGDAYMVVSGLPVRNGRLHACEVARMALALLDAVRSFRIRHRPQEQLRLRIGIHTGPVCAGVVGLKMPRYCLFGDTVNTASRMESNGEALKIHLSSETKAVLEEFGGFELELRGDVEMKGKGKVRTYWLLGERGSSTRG
PfG6PD inh – PfG6PD (Plasmodium falciparum) enzyme inhibition; inhibition, % at 20 µM; AID 504690; PfGluPho enzyme, NADPH resazurin-diaphorase fluorescence; hit rate 0.78% among 350,000;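 active = inhibition reaching at least a set limit at 20 µM in the primary screen, cut at about 59% in these data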
A3G deaminase – APOBEC3G (human) deaminase inhibition; AID 493012; recombinant A3G, ssDNA deamination FAM/TAMRA fluorescence; hit rate 0.28% among 330,000; inhibition, % at 20 µM; Q9HC16;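 active = inhibition of at least 40% at 20 µM, with no more than 30% in the related APOBEC3A deaminase screen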
A3A conf – confirmation of human APOBEC3A DNA deaminase inhibitors; shares compounds with APOBEC3A inh; recombinant A3A, ssDNA deaminase UDG fluorescence assay; inhibition, % at 20 µM; hit rate 63% among 1,400;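 active = inhibition reaching a set limit, 80% of the first screen's cutoff, at 20 µM in any replicate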
UDG ctr A3A – UDG inhibition in APOBEC3A counter-screen; shares compounds with APOBEC3A inh; UDG counterscreen, FAM/TAMRA uracil oligo fluorescence; inhibition, % at 20 µM; 1,000 tested, under 10 active; AID 504714; call rule not given here
Numbers stand for hits; n = inactive; x = not tested or not shown.

SMILES | APOBEC3A inh | NPR2 activator | Neddyl block | NPR1 activator | PfG6PD inh | A3G deaminase | A3A conf | UDG ctr A3A
COc1ccc(CCn2c(C)cc(C(=O)CSc3nnc(N)s3)c2C)cc1 | 44 | x | n | x | n | n | n | n
Cc1cccc(C(=O)Nc2cc(Cl)ccc2-n2cncn2)c1[N+](=O)[O-] | n | n | n | n | n | n | x | x
CC(C)C(=O)Nc1nnc(CSCc2ccccc2F)s1 | n | n | n | n | n | n | x | x
CCn1cc(C(=O)O)c(=O)c2cc(F)c(N3CCN(C(=S)NC(=O)c4ccc(F)cc4)CC3)cc21 | n | n | n | n | n | n | x | x
C[n+]1ccc(/C=C/c2ccc(Br)cc2)cc1 | 51 | n | n | n | n | n | 82 | n
Cc1cccc(NS(=O)(=O)c2ccc(Cl)cc2)n1 | n | n | n | n | n | n | x | x
CC1(C)CC2CC(C)(CN2S(=O)(=O)c2cccc(C(=O)OCC(=O)NC(N)=O)c2)C1 (configuration not stated) | 54 | n | n | n | n | n | n | x
CCN(CC)CCOc1ccc2c(c1)C(=NO)c1cc(OCCN(CC)CC)ccc1-2 | 47 | n | n | n | n | n | 37 | n
Cc1nc2ccccc2n1-c1ccccc1 | n | n | n | n | n | n | x | x
CCc1cc2c(nc1CC)CCCN2S(=O)(=O)c1ccc(C(F)(F)F)cc1 | x | n | x | n | x | x | x | x
COCCCNC(=O)C[C@@H]1C(=O)N(CCc2ccc(Cl)cc2)C2=CCCCC[C@]21C(=O)OC | x | n | x | n | x | x | x | x
NC(=O)C1CCN(c2ncc(Br)s2)CC1 | x | n | x | n | x | x | x | x
CCSc1ccc2cc(OC)ccc2[n+]1CC | 78 | n | n | n | n | n | 70 | n
C[C@@H]1C=CCCO[C@]12C(=O)Nc1ccccc12 | x | n | x | n | x | x | x | x
CCN1CCN(S(=O)(=O)c2ccc(Cl)c(C(=O)N(C)C(c3ccccc3)c3ccccc3)c2)CC1 | 57 | n | n | n | n | n | 64 | n
CCNc1ccc(S(=O)(=O)N(C)C)cc1[N+](=O)[O-] | 67 | n | n | n | n | n | 54 | x
CCN(CC)Cc1cc(C(=O)O)c(C)o1 | n | n | n | n | n | n | x | x
COc1ccc(OC)c2[nH]c(C(=O)N/N=C/c3ccccc3O)cc12 | n | n | n | n | n | n | x | x
Cc1cc(O)c(CN(C)C)c2c1C(=O)/C(=C/c1ccco1)O2 | 48 | n | n | n | n | n | 15 | n
COC(=O)C1CN(Cc2ccc(C)cc2)CCS(=O)(=O)N1Cc1cn(Cc2ccc(Cl)cc2)nn1 (configuration not stated) | x | n | x | n | x | x | x | x
COC(=O)C1=C(C)N(Cc2ccccc2)C(=NCc2ccc(OC)cc2)N[C@H]1c1ccccc1 | 45 | n | n | n | n | n | 59 | n
Cn1c2ccccc2c2cc(/C=N/NC(=O)c3cc(O)cc(O)c3)ccc21 | 55 | n | x | n | n | n | 60 | n
C/C=C/C(=O)Nc1cccc(C2=NOC3(C2)C[C@@H](C(N)=O)N(C(=O)c2cc([N+](=O)[O-])cc([N+](=O)[O-])c2C)C3)c1 (some centres not stated) | n | n | n | n | n | n | x | x
CC(C)(C)c1ccc(NC(=O)c2ccc3c(c2)S(=O)(=O)c2ccccc2C3=O)cc1 | 44 | n | n | n | n | n | n | n
COc1ccc(NC(C)=[N+](C)CCNS(=O)(=O)c2ccc(Cl)cc2)cc1Cl | 62 | n | n | n | n | n | 69 | n
SMILES | APOBEC3A inh | NPR2 activator | Neddyl block | NPR1 activator | PfG6PD inh | A3G deaminase | A3A conf | UDG ctr A3A
Cc1nc2ccccc2n1CC(O)COCC1CC=CCC1 (configuration not stated) | n | n | n | n | n | n | x | x
CN(C)S(=O)(=O)c1ccc(C(=O)NCC[N+]2(C)CCCCCC2)o1 | 93 | n | n | n | n | n | 73 | n
CN1CCC(N(C)S(=O)(=O)c2ccc(NC(=O)COc3ccc(Cl)cc3)cc2)CC1 | n | n | n | n | n | n | x | x
CCn1ncc(-c2ccnc3cc(C(=O)O)nn23)c1C | 94 | n | x | n | n | n | 77 | n
COCCOc1cc(NCc2ccccc2)c2ncn(C(C)C)c2c1 | n | n | n | n | n | n | x | x
COc1ccccc1NC(C)=[N+](C)CCNS(=O)(=O)c1ccc(Cl)cc1 | 56 | n | n | n | n | n | 79 | n
COc1ccc(Oc2c(-c3cccs3)cnn(-c3ccc(C)cc3)c2=O)cc1 | x | n | x | n | x | x | x | x
O=C(CSc1cn(CCNC(=O)c2c(F)cccc2F)c2ccccc12)NCC1CCCO1 (configuration not stated) | n | n | n | n | n | n | x | x
O=C(Cc1cccs1)N=Nc1c(O)[nH]c2ccccc12 | n | n | n | n | n | n | x | x
O=S(=O)(Nc1cccc2ccccc12)c1ccccc1 | n | n | n | n | n | n | x | x
O=C(NC(=S)Nc1ccccc1C(=O)O)c1cncc(Br)c1 | 41 | n | n | n | n | n | 18 | n
O=C(CCNS(=O)(=O)c1ccc2nsnc2c1)N1CCN(c2ccncc2)CC1 | 64 | n | n | n | n | n | n | n
C=CCN(CC#Cc1ccccc1)Cc1ccc2c(c1)OCO2 | x | n | x | n | x | x | x | x
COc1cccc(NC(=O)CSc2nnc(-c3ccoc3C)n2C)c1 | n | n | n | n | n | n | x | x
COc1cc(C=NN2CCN(C(c3ccccc3)c3ccccc3)CC2)cc(OC)c1OC(C)=O | x | n | x | n | x | x | x | x
COc1ccc(Br)cc1CN(C)C(=O)C1=CC=CN2CCS(=O)(=O)N=C12 | 55 | n | n | n | n | n | 51 | n
O=C(OCCN1CCN(C2CN(Cc3cn(Cc4ccccc4F)nn3)S(=O)(=O)C2)CC1)c1cc2ccccc2o1 (configuration not stated) | x | n | x | n | x | x | x | x
CC(=O)c1cccc(OC(=O)c2ccc3c(=O)n4c(nc3c2)CCC4)c1 | 65 | x | n | x | n | n | 47 | n
Cc1ccc(S(=O)(=O)N(CC(=O)NCc2ccncc2)Cc2ccccc2F)cc1 | n | n | n | n | n | n | x | x
Cc1ccc(C)c(NC(=O)Cn2cc(C(=O)C3CC3)c3ccccc32)c1 | 71 | n | n | n | n | n | 62 | n
CCOc1cc(N2CCOCC2)c(OCC)cc1NS(=O)(=O)c1ccc(Cl)s1 | 60 | n | n | n | n | n | n | x
CC(Nc1cc(C)cc(C)c1)=[N+](C)CCNS(=O)(=O)c1ccc(Cl)cc1 | 45 | n | n | n | n | n | 67 | n
